The values below come from the supplement of paper PMC4022240.

What all share (assay): peptide microarray binding signal (635 nm), min-max normalized on array (fraction of array maximum); higher = stronger binding
Conditions in all cases: peptide region: H2B 7-19

Assay [1] deals with T1, HaloTag-ATRX ADD domain (163-292).
T1 chain: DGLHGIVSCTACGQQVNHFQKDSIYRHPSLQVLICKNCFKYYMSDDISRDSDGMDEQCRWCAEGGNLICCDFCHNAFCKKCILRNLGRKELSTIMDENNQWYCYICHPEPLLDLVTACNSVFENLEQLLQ
The method, then:
(§1)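 Histone 13-mer peptides were synthesized as cellulose conjugates with a C-terminal 20-atom PEG linker and printed in triplicate on nitrocellulose. The sequence given is the unmodified backbone; PTMs (Kme1/2/3, Kac, Sph/Tph, Rme/Rme2a/Rme2s, Rcit) are listed in the label and the 'peptide modifications' condition. Slides were probed at 4 °C for 1 h with biotin-labelled (HQ)5-HaloTag reader fusions (ATRX-ADD, ING2-PHD) then streptavidin-Alexa647, or with rabbit histone antibodies then anti-rabbit Alexa647. The mean 635 nm signal of the triplicate spots was scaled 0-1 between the lowest and highest values on each array.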

For assay [2], the target named is HaloTag-ING2 PHD (mouse Ing2 200-280). The procedure:
as §1

In assay [3] the target is anti-H3K4me3 antibody ab8580. The method, then:
as §1

Assay [4] addresses anti-H3K9me3 antibody ab8898. The method, then:
as §1

[5] abbreviates: peptide modifications: H2BK11ac, binder concentration: 1:2,000 dilution.
Where [6] appears, read: peptide modifications: H2BK11ac, binder concentration: 1:10,000 dilution.
[7] abbreviates: binder concentration: 1:2,000 dilution.
The mark [8] stands for this setting: binder concentration: 1:10,000 dilution.
Where [9] appears, read: peptide modifications: H2BK11ac H2BS14ph H2BK15ac, binder concentration: 1:2,000 dilution.
The mark [10] stands for this setting: peptide modifications: H2BK11ac H2BS14ph H2BK15ac, binder concentration: 1:10,000 dilution.
The mark [11] stands for this setting: peptide modifications: H2BK11ac H2BK15ac H2BK16ac, binder concentration: 1:2,000 dilution.
The mark [12] stands for this setting: peptide modifications: H2BK11ac H2BK15ac H2BK16ac, binder concentration: 1:10,000 dilution.
The mark [13] stands for this setting: peptide modifications: H2BK11ac H2BK12ac H2BK15ac H2BK16ac, binder concentration: 1:2,000 dilution.
The mark [14] stands for this setting: peptide modifications: H2BK11ac H2BK12ac H2BK15ac H2BK16ac, binder concentration: 1:10,000 dilution.
[15] abbreviates: peptide modifications: H2BK11ac H2BK12ac H2BS14ph, binder concentration: 1:2,000 dilution.
Setting [16] is: peptide modifications: H2BK11ac H2BK12ac H2BS14ph, binder concentration: 1:10,000 dilution.
The mark [17] stands for this setting: peptide modifications: H2BK12ac H2BK15ac H2BK16ac, binder concentration: 1:2,000 dilution.
The mark [18] stands for this setting: peptide modifications: H2BK12ac H2BK15ac H2BK16ac, binder concentration: 1:10,000 dilution.
Setting [19] is: peptide modifications: H2BK12ac H2BK15ac, binder concentration: 1:2,000 dilution.
Where [20] appears, read: peptide modifications: H2BK12ac H2BK15ac, binder concentration: 1:10,000 dilution.
The mark [21] stands for this setting: peptide modifications: H2BK11ac H2BK15ac, binder concentration: 1:2,000 dilution.
The mark [22] stands for this setting: peptide modifications: H2BK11ac H2BK15ac, binder concentration: 1:10,000 dilution.
[23] abbreviates: peptide modifications: H2BK11ac H2BK16ac, binder concentration: 1:2,000 dilution.
Where [24] appears, read: peptide modifications: H2BK11ac H2BK16ac, binder concentration: 1:10,000 dilution.

± gives the standard deviation.

B1: H2B 7-19 A P A P Kac K G S K K A V T (peptide)
chain: APAPKKGSKKAVT
With B1, the “peptide microarray binding signal” value turned out to be 0.00367 ± 0.00044 in assay [1] (peptide modifications: H2BK11ac, binder concentration: 50 nM); 0.00667 ± 0.0024 in assay [1] (peptide modifications: H2BK11ac, binder concentration: 500 nM); 0.00227 ± 7.3e-05 in assay [2] (peptide modifications: H2BK11ac, binder concentration: 10 nM); 0.00432 ± 0.00029 in assay [2] (peptide modifications: H2BK11ac, binder concentration: 100 nM); 0.000264 ± 1.1e-05 in assay [3] (setting [5]); 0.000628 ± 6.7e-06 in assay [3] (setting [6]). Besides, the “peptide microarray binding signal” value in assay [4] (setting [5]) is 0.000408; in assay [4] (setting [6]) it was 0.000519 ± 5.6e-06.

B2: H2B 7-19 A P A P K K G S K K A V T (peptide)
chain: APAPKKGSKKAVT
With B2, the “peptide microarray binding signal” value in assay [1] (binder concentration: 50 nM) was 0.002382 ± 1.1e-05; in assay [1] (binder concentration: 500 nM), 0.00743 ± 0.0029; in assay [2] (binder concentration: 10 nM), 0.00328 ± 6.2e-05; in assay [2] (binder concentration: 100 nM), 0.00283 ± 4.6e-05; in assay [3] (setting [7]), 0.0043 ± 0.0018; in assay [3] (setting [8]), 0.00114 ± 1.2e-05. Besides, the “peptide microarray binding signal” value is 0.00116 ± 9.9e-05 in assay [4] (setting [7]) and 0.001211 ± 1.2e-05 in assay [4] (setting [8]).

B3: H2B 7-19 A P A P Kac K G Sph Kac K A V T (peptide)
chain: APAPKKGSKKAVT
Turning to B3, the “peptide microarray binding signal” value in assay [1] (peptide modifications: H2BK11ac H2BS14ph H2BK15ac, binder concentration: 50 nM) stood at 0.00176 ± 7.1e-05; in assay [1] (peptide modifications: H2BK11ac H2BS14ph H2BK15ac, binder concentration: 500 nM) it was 0.00238 ± 7.9e-05; in assay [2] (peptide modifications: H2BK11ac H2BS14ph H2BK15ac, binder concentration: 10 nM), 0.00286 ± 8.4e-05; in assay [2] (peptide modifications: H2BK11ac H2BS14ph H2BK15ac, binder concentration: 100 nM) it was 0.00149 ± 3.1e-05; in assay [3] (setting [9]), 0.00157 ± 4.2e-05; in assay [3] (setting [10]), 0.000742 ± 1.3e-05. For the same molecule, the “peptide microarray binding signal” value in assay [4] (setting [9]) stood at 0.000393 ± 1e-05; in assay [4] (setting [10]), 0.000692 ± 7.3e-06.

B4: H2B 7-19 A P A P Kac K G S Kac Kac A V T (peptide)
chain: APAPKKGSKKAVT
Regarding B4, the “peptide microarray binding signal” value in assay [1] (peptide modifications: H2BK11ac H2BK15ac H2BK16ac, binder concentration: 50 nM) turned out to be 0.005642 ± 4e-05; in assay [1] (peptide modifications: H2BK11ac H2BK15ac H2BK16ac, binder concentration: 500 nM), 0.0203 ± 0.002; in assay [2] (peptide modifications: H2BK11ac H2BK15ac H2BK16ac, binder concentration: 10 nM) it was 0.00776 ± 0.00056; in assay [2] (peptide modifications: H2BK11ac H2BK15ac H2BK16ac, binder concentration: 100 nM), 0.0162 ± 0.0017; in assay [3] (setting [11]) it was 0.0139 ± 0.0047; in assay [3] (setting [12]), 0.00245 ± 0.0001. For the same molecule, the “peptide microarray binding signal” value in assay [4] (setting [11]) is 0.00378 ± 0.00028; in assay [4] (setting [12]), 0.00254 ± 0.0001.

B5: H2B 7-19 A P A P Kac Kac G S Kac Kac A V T (peptide)
chain: APAPKKGSKKAVT
Consider B5, for which the “peptide microarray binding signal” value was 0.0047 ± 0.00016 in assay [1] (peptide modifications: H2BK11ac H2BK12ac H2BK15ac H2BK16ac, binder concentration: 50 nM); 0.00329 ± 0.00049 in assay [1] (peptide modifications: H2BK11ac H2BK12ac H2BK15ac H2BK16ac, binder concentration: 500 nM); 0.00555 ± 0.00016 in assay [2] (peptide modifications: H2BK11ac H2BK12ac H2BK15ac H2BK16ac, binder concentration: 10 nM); 0.00524 ± 0.00027 in assay [2] (peptide modifications: H2BK11ac H2BK12ac H2BK15ac H2BK16ac, binder concentration: 100 nM); 0.000264 ± 1e-05 in assay [3] (setting [13]); 0.000742 ± 1.3e-05 in assay [3] (setting [14]). Besides, the results for the “peptide microarray binding signal” value in assay [4] (setting [13]) and in assay [4] (setting [14]) were 0.000982 ± 5.2e-05 and 0.00167 ± 2.8e-05, respectively.

B6: H2B 7-19 A P A P Kac Kac G Sph K K A V T (peptide)
chain: APAPKKGSKKAVT
Consider B6, for which the “peptide microarray binding signal” value came to 0.00197 ± 4e-05 in assay [1] (peptide modifications: H2BK11ac H2BK12ac H2BS14ph, binder concentration: 50 nM); 0.00252 ± 9e-05 in assay [1] (peptide modifications: H2BK11ac H2BK12ac H2BS14ph, binder concentration: 500 nM); 0.0046 ± 0.00019 in assay [2] (peptide modifications: H2BK11ac H2BK12ac H2BS14ph, binder concentration: 10 nM); 0.00163 ± 3.3e-05 in assay [2] (peptide modifications: H2BK11ac H2BK12ac H2BS14ph, binder concentration: 100 nM); 0.00215 ± 8.8e-05 in assay [3] (setting [15]); 0.000628 ± 6.7e-06 in assay [3] (setting [16]). The “peptide microarray binding signal” value came out at 0.000423 ± 1.8e-05 in assay [4] (setting [15]) and 0.00075 ± 4e-05 in assay [4] (setting [16]).

B7: H2B 7-19 A P A P K Kac G S Kac Kac A V T (peptide)
chain: APAPKKGSKKAVT
In the case of B7, the “peptide microarray binding signal” value in assay [1] (peptide modifications: H2BK12ac H2BK15ac H2BK16ac, binder concentration: 50 nM) came out at 0.00505 ± 0.00068; in assay [1] (peptide modifications: H2BK12ac H2BK15ac H2BK16ac, binder concentration: 500 nM), 0.00719 ± 0.0027; in assay [2] (peptide modifications: H2BK12ac H2BK15ac H2BK16ac, binder concentration: 10 nM), 0.00621 ± 0.0005; in assay [2] (peptide modifications: H2BK12ac H2BK15ac H2BK16ac, binder concentration: 100 nM), 0.00631 ± 0.00038; in assay [3] (setting [17]), 0.00068 ± 9e-05; in assay [3] (setting [18]), 0.001541 ± 1.5e-05. The figures for the “peptide microarray binding signal” value in assay [4] (setting [17]) and in assay [4] (setting [18]) were 0.00104 ± 4.9e-05 and 0.00133 ± 4e-05, respectively.

B8: H2B 7-19 A P A P K Kac G S Kac K A V T (peptide)
chain: APAPKKGSKKAVT
Turning to B8, the “peptide microarray binding signal” value in assay [1] (peptide modifications: H2BK12ac H2BK15ac, binder concentration: 50 nM) is 0.00342 ± 5.6e-05; in assay [1] (peptide modifications: H2BK12ac H2BK15ac, binder concentration: 500 nM), 0.00938 ± 0.0002; in assay [2] (peptide modifications: H2BK12ac H2BK15ac, binder concentration: 10 nM), 0.00609 ± 0.00019; in assay [2] (peptide modifications: H2BK12ac H2BK15ac, binder concentration: 100 nM) it was 0.00503 ± 0.00011; in assay [3] (setting [19]) it was 0.00285 ± 0.0017; in assay [3] (setting [20]) it was 0.0012 ± 3.2e-05. For the same molecule, the “peptide microarray binding signal” value in assay [4] (setting [19]) was 0.000966 ± 7.9e-05; in assay [4] (setting [20]), 0.000923 ± 9.6e-06.

B9: H2B 7-19 A P A P Kac K G S Kac K A V T (peptide)
chain: APAPKKGSKKAVT
Take B9: the “peptide microarray binding signal” value in assay [1] (peptide modifications: H2BK11ac H2BK15ac, binder concentration: 50 nM) came out at 0.00295 ± 3.3e-05; in assay [1] (peptide modifications: H2BK11ac H2BK15ac, binder concentration: 500 nM) it was 0.00457 ± 5.4e-05; in assay [2] (peptide modifications: H2BK11ac H2BK15ac, binder concentration: 10 nM), 0.00686 ± 0.00014; in assay [2] (peptide modifications: H2BK11ac H2BK15ac, binder concentration: 100 nM) it was 0.0056 ± 0.00049; in assay [3] (setting [21]), 0.00319 ± 0.0012; in assay [3] (setting [22]), 0.000913 ± 2.8e-05. For the same molecule, the “peptide microarray binding signal” value in assay [4] (setting [21]) turned out to be 0.00104 ± 1.4e-05; in assay [4] (setting [22]), 0.0015 ± 4.4e-05.

B10: H2B 7-19 A P A P Kac K G S K Kac A V T (peptide)
chain: APAPKKGSKKAVT
With B10, the “peptide microarray binding signal” value in assay [1] (peptide modifications: H2BK11ac H2BK16ac, binder concentration: 50 nM) came to 0.00401 ± 5.5e-05; in assay [1] (peptide modifications: H2BK11ac H2BK16ac, binder concentration: 500 nM) it was 0.0108 ± 0.00051; in assay [2] (peptide modifications: H2BK11ac H2BK16ac, binder concentration: 10 nM) it was 0.00788 ± 0.0021; in assay [2] (peptide modifications: H2BK11ac H2BK16ac, binder concentration: 100 nM), 0.00751 ± 0.00032; in assay [3] (setting [23]), 0.00815 ± 0.00023; in assay [3] (setting [24]), 0.00108 ± 1.9e-05. Moreover, the “peptide microarray binding signal” value was found to be 0.00178 ± 9e-05 in assay [4] (setting [23]) and 0.00133 ± 4.6e-05 in assay [4] (setting [24]).
